Laboratory results from article PMC7862700, “An all-to-all approach to the identification of sequence-specific readers for epigenetic DNA modifications on cytosine”.

Experiments:
Test in all cases: DAPPL (digital affinity profiling via proximity ligation, sequencing); 10 mM Tris-HCl pH 7.5, 50 mM NaCl, 1 mM DTT, 4% glycerol, room temperature, 30 min; GST-TFs on glutathione beads, 16-mer random dsDNA library, 0.1% formaldehyde crosslink after washing; high values mean tight binding
Conditions in all cases: protein: recombinant; tags: N-terminal GST; dsDNA, one strand shown
ELK1 = target: T1, ELK1 (Homo sapiens, UniProt P19419 1-428)
T1 sequence: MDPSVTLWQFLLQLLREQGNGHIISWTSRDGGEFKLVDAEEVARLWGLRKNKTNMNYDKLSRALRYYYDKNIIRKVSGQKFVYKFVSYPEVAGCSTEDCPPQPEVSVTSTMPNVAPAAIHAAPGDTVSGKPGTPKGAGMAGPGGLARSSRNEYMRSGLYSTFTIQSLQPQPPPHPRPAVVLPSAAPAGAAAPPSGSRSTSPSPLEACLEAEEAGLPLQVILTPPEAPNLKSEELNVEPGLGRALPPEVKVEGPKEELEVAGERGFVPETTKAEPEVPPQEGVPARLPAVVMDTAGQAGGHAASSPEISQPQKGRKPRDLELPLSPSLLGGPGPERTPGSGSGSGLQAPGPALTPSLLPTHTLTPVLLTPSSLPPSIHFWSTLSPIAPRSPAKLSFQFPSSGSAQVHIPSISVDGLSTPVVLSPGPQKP
Summary of the method: (§1)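 GST fusions of human transcription factors were expressed in yeast and captured with glutathione beads. Once given DNA barcodes and pooled alongside a tag-only sample, they were incubated for 30 min at room temperature with 200 nmole of a random double-stranded 16-mer DNA library in Tris/NaCl/DTT/glycerol buffer, then washed, crosslinked (0.1% formaldehyde), proximity-ligated, PCR-amplified and sequenced on an Illumina NextSeq500. The binding signal of each hexamer is its read frequency for a factor divided by its frequency for the tag-only sample.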

GABPA = target: T2, GABPA (Homo sapiens, UniProt Q06546 1-454)
T2 sequence: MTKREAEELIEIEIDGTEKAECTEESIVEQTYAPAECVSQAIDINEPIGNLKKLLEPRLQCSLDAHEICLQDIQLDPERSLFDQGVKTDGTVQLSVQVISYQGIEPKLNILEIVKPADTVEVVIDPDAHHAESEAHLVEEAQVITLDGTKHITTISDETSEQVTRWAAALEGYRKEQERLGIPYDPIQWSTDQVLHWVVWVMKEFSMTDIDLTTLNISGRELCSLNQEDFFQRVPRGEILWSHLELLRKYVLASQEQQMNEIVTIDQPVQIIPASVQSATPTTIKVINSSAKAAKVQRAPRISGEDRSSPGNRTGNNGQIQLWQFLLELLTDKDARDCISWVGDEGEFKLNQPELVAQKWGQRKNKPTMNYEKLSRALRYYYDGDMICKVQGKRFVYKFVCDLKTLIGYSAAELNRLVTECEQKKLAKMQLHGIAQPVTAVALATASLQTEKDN
Summary of the method: as §1

ERG = target: T3, ERG (Homo sapiens, UniProt P11308 1-479)
T3 sequence: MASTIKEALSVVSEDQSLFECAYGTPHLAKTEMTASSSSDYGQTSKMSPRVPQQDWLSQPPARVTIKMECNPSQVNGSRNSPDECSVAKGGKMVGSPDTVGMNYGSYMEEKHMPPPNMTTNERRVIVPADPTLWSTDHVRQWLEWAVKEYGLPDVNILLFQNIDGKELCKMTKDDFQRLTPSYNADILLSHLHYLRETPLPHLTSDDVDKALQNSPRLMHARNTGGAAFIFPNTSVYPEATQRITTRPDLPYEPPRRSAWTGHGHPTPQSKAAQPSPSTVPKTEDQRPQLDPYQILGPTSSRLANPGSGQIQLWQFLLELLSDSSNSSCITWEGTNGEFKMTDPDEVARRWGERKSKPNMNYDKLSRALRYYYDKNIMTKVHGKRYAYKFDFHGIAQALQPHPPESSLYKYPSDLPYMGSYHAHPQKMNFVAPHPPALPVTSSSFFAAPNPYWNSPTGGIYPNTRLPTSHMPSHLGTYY
Summary of the method: as §1

ELF1 = ELF1 (Homo sapiens, UniProt P32519 1-619)
ELF1, sequence (P32519 whole entry): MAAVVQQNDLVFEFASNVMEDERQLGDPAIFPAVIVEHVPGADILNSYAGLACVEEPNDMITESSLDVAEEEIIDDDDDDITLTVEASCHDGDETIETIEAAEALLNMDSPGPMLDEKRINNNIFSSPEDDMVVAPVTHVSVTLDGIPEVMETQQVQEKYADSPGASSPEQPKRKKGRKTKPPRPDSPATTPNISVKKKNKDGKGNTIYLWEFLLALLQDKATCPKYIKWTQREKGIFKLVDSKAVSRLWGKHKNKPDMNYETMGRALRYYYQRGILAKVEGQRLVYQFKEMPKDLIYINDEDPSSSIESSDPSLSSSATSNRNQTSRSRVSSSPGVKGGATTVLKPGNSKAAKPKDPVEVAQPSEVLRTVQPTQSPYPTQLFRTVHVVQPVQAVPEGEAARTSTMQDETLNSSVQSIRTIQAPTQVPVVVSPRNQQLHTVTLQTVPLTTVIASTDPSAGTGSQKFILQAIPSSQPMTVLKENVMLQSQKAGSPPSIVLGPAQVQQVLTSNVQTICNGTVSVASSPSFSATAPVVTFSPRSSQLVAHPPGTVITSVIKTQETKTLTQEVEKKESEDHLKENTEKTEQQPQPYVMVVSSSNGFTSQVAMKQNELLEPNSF
Summary of the method: as §1

EHF = target: T4, EHF (Homo sapiens, UniProt Q9NZC4 1-300)
T4 sequence: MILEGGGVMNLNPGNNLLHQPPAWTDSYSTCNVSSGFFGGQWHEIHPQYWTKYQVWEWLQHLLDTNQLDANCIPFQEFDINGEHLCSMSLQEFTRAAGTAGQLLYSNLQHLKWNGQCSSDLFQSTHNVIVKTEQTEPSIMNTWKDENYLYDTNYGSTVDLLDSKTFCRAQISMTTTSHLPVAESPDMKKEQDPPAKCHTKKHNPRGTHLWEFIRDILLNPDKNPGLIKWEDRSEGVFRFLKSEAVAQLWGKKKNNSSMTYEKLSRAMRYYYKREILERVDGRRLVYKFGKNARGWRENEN
Summary of the method: as §1

SPIB = SPIB (Homo sapiens, UniProt Q01892 1-262)
SPIB, sequence (Q01892 whole entry): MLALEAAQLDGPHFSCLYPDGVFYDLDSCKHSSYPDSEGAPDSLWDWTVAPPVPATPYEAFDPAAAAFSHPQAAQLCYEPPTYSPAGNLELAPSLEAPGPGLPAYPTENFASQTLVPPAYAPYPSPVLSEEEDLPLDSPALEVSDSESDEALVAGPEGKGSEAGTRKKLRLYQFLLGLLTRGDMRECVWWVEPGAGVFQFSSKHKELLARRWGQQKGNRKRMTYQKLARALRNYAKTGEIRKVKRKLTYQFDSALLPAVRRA
Summary of the method: as §1

ELK3 = target: T5, ELK3 (Homo sapiens, UniProt P41970 1-407)
T5 sequence: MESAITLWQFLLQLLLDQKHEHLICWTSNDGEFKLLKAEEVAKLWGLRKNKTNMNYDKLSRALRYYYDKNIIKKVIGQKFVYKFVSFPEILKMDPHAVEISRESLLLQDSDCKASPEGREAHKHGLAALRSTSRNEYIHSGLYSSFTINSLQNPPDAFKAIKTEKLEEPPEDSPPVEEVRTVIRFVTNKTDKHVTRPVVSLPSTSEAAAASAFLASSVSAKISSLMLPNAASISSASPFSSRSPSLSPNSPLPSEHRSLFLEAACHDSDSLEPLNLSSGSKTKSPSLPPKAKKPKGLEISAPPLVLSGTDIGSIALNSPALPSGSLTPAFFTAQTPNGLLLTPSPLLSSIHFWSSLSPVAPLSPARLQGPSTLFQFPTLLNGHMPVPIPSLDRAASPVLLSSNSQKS
Summary of the method: as §1

SPIC = target: T6, SPIC (Homo sapiens, UniProt Q8N5J4 1-248)
T6 sequence: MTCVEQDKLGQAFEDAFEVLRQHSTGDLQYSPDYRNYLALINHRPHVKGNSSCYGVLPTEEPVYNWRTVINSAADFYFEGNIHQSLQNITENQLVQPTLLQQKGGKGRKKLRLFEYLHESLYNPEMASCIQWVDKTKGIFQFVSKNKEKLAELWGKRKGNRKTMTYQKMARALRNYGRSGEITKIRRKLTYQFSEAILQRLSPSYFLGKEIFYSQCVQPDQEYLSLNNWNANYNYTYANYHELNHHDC
Summary of the method: as §1

ELF4 = ELF4 (Homo sapiens, UniProt Q99607 1-663)
ELF4, sequence (Q99607 whole entry): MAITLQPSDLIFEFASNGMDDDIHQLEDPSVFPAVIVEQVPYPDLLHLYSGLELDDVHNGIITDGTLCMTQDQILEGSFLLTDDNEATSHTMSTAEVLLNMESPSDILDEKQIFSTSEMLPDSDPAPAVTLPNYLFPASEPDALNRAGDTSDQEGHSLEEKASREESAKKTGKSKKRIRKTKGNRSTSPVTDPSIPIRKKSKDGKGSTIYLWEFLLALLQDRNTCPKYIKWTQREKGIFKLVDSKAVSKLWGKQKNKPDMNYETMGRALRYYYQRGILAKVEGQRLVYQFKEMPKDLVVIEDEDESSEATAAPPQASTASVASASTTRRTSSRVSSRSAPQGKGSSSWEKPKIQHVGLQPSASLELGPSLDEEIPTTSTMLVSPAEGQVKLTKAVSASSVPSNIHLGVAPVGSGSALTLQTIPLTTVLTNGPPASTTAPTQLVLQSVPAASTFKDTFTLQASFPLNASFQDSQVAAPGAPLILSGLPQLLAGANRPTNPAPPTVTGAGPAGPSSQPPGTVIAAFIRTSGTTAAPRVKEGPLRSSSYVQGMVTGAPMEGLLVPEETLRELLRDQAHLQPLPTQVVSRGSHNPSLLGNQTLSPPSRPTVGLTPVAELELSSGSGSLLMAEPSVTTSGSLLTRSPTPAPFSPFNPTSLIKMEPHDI
Summary of the method: as §1

TTAGAT
binding signal (ELK1): 1.16 fold enrichment (6-mer frequency, TF over GST control)
binding signal (GABPA): 1.06 fold enrichment (6-mer frequency, TF over GST control)
binding signal (ERG): 1.04 fold enrichment (6-mer frequency, TF over GST control)
binding signal (ELF1): 1.03 fold enrichment (6-mer frequency, TF over GST control)
binding signal (EHF): 1.13 fold enrichment (6-mer frequency, TF over GST control)
binding signal (SPIB): 1.05 fold enrichment (6-mer frequency, TF over GST control)
binding signal (ELK3): 1.09 fold enrichment (6-mer frequency, TF over GST control)
binding signal (SPIC): 1.04 fold enrichment (6-mer frequency, TF over GST control)
binding signal (ELF4): 1.12 fold enrichment (6-mer frequency, TF over GST control)
